From PubChem BioAssay (Tox21) come the findings set out here.

Structures are written as SMILES. Records with an inconclusive call do not appear. Where a call stands in place of a potency, no number is given. Calls of active or inactive are those of the source. Calls come from the whole dose curve. Square brackets hold non-standard residues; d marks the D form. Peptide text beside a SMILES is read from it. pGlu = O=C1CC[C@@H](C(=O)O)N1
Potency is the fitted concentration of half-maximal effect.

In the assay the target is 5-hydroxytryptamine receptor 2A (Homo sapiens) (UniProt P28223). The assay can be described thus: 5-hydroxytryptamine receptor 2A (HTR2A) small molecule antagonists, cell-based qHTS assay (AID 1963586). Note: nearly all actives have a fitted effect of over 45% in size. Particulars: HTR2A-CHO cells, DOI-induced calcium flux, fluorescence; series mostly up to 61.5 µM. An excerpt: National Center for Advancing Translational Sciences [NCATS]
5-hydroxytryptamine receptor 2A (Homo sapiens), sequence (P28223 whole entry, looked up): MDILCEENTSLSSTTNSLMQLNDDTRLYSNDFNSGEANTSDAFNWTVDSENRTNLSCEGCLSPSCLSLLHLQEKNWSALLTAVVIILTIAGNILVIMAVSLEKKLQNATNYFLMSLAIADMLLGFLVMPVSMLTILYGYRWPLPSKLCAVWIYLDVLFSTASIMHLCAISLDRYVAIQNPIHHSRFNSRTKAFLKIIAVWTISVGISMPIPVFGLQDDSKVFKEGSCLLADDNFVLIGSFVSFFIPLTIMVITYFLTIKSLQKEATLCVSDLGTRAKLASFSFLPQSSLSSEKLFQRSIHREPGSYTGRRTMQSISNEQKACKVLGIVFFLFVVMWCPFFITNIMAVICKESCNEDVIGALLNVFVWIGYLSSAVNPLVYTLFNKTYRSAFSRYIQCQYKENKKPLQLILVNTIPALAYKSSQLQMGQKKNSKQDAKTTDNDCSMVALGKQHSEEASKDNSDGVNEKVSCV
Division of Preclinical Innovation [DPI]
U.S. Environmental Protection Agency [EPA]
National Institutes of Environmental Health Sciences [NIEHS]
National Toxicology Program [NTP]
U.S. Food and Drug Administration [FDA]
The HTR2A receptor is a subtype of the 5-HT2 receptor that belongs to the serotonin receptor family and is a G protein-coupled receptor (GPCR). The HTR2A-CHO cell line stably expressing human 5-hydroxytryptamine receptor 2A (HTR2A) can be used for screening antagonists of interactions between 5-HT2 and its ligands. The HTR2A-CHO calcium flux assay is a homogeneous fluorescence-based assay for detecting the intracellular calcium level using FDSS kinetic plate reader system.
Tox21 Assay Protocol Summary:
HTR2A-CHO cells were dispensed at 2000 cells/3uL/well in 1536-well black-clear bottom plates using a Multidrop Dispenser. After the assay plates were incubated at a 37 C/5% CO2 incubator for 18 h, 3 uL of Dye Loading Buffer was transferred to the assay plate by a Flying Reagent Dispenser. The assay plates were incubated at 37 C for 1h. For antagonist mode, 23 nL of compounds dissolved in DMSO, positive controls or DMSO only was transferred to the assay plate by a pin tool. After 5 min incubation at room temperature, 1.5 uL of 4-Iodo-2,5-dimethoxy-alpha-methylbenzeneethanamine hydrochloride (DOI) at 4nM was added to each well. The fluorescence intensity in the plates was measured using FDSS 7000EX kinetic plate reader for 3 min at 1 sec intervals.
Background: In qHTS, concentration-response curves come from the screen itself.
Take `C[C@H](N)C(=O)c1ccccc1`: the Potency entry was “inactive”.
Regarding `COc1cccc(C(=O)NN(C(=O)c2cc(C)cc(C)c2)C(C)(C)C)c1C`, the Potency entry is “inactive”.
The result for `O=C(NC(=O)c1cc(F)c(F)cc1Cl)Nc1cc(F)ccc1N1CCC(C(=O)O)CC1` reads “inactive”.
Take `CNC(=O)Oc1ccccc1C(C)C`: the Potency result was “inactive”.
The result for `[Cl-].[Cl-].[Cl-].[Yb+3]` reads “inactive”; that for `CCCC[N+](=O)[O-]`, “inactive”; that for `COC1=CC(=O)O[C@@H](CCc2ccccc2)C1`, “inactive”.
Turning to `N#CC(Br)(Br)C(N)=O`, the Potency result was “inactive”.
Turning to `CCNC(=O)NC(=O)/C(C#N)=N/OC`, the Potency entry was “inactive”.
With `CCCCCCBr`, the Potency entry is “inactive”.
For `COP(=S)(OC)Oc1ccc(S(N)(=O)=O)cc1` the value was “inactive”.
On to `[CH3][Hg][Cl]`, for which the Potency result was “inactive”.
Take `Nc1c(Cl)c(Cl)c(Cl)c(Cl)c1Cl`: the Potency entry was “inactive”.
The result for `CCOP(=S)(Oc1cnc(C(C)(C)C)nc1)OC(C)C` (stereo not given) reads “inactive”; that for `CCC/C(=N\OCC)C1=C(O)CC(CC(C)SCC)CC1=O` (stereo not given), “inactive”; that for `CCOP(=S)(OCC)SC(CCl)N1C(=O)c2ccccc2C1=O` (stereo not given), “inactive”.
For the molecule `CC(=O)[O-].[Tl+]`, the Potency result was “inactive”.
As to `NNC(=O)c1cccnc1`, the Potency result is “inactive”.
For `C[C@]12C=CC(=O)C=C1CC[C@@H]1[C@@H]2CC[C@@]2(C)[C@H]1CC[C@]2(C)O`, the Potency entry was “inactive”.
The result for `CCNC(=O)[C@@H]1CCCN1C(=O)[C@H](CCCN=C(N)N)NC(=O)[C@H](CC(C)C)NC(=O)CNC(=O)[C@H](Cc1ccc(O)cc1)NC(=O)[C@H](CO)NC(=O)[C@H](Cc1c[nH]c2ccccc12)NC(=O)[C@H](Cc1cnc[nH]1)NC(=O)[C@@H]1CCC(=O)N1` ([pGlu]HWSYGLRP-NHEt) reads “inactive”; that for `O=CC(Br)(Br)Br`, “inactive”; that for `CCOC(=O)C(Cl)Cc1cc(-n2nc(C)n(C(F)F)c2=O)c(F)cc1Cl` (stereo not given), “inactive”.
For the molecule `OC(c1ccc(Cl)cc1)(c1ccc(Cl)cc1)C(Cl)(Cl)Cl`, the Potency entry is “inactive”.
Take `COP(N)(=S)Oc1ccccc1C(=O)OC(C)C` (stereo not given): the Potency result was “inactive”.
Take `ClSC(Cl)(Cl)Cl`: the Potency result is “inactive”.
Regarding `C[C@@H](N)[C@@H](O)c1ccccc1`, the Potency entry is “inactive”.
Consider `O=[N+]([O-])c1cccc2c([N+](=O)[O-])cccc12`, for which the Potency entry was “inactive”.
For `Oc1ccc2[nH]cc(CCCCN3CC=C(c4ccccc4)CC3)c2c1` the value was 818 nM (active); for `C=CC(=O)OCC(COC(=O)C=C)(COC(=O)C=C)COC(=O)C=C`, “inactive”.
With `O=C(N[C@H]1CN2CCC1CC2)c1ccc2c(c1)OCCO2`, the Potency entry is “inactive”.
With `CC(=O)OC1(c2ccccc2)CCN(CCc2ccccc2)CC1`, the Potency is 9650 nM (active).
On to `Cc1cc(OC(=O)N(C)C)nn1C(=O)N(C)C`, for which the Potency entry is “inactive”.
As to `CCC(Cl)CCl` (stereo not given), the Potency result was “inactive”.
Take `NC(=O)C(Cl)(Cl)Cl`: the Potency result is “inactive”.
The result for `O=C1C=CC(=O)c2ccccc21` reads “inactive”.
Regarding `Clc1ccccc1`, the Potency result was “inactive”.
Take `CC(=O)[O-].CC(=O)[O-].O.O.O.[Pb+2]`: the Potency result is “inactive”.
As for `COc1cc(C[C@@H](C)N)c(OC)cc1C`, the Potency is 1.3 nM (active).
Regarding `C#CC1(O)CCCCC1`, the Potency entry was “inactive”.
With `COP(=S)(OC)Oc1nc(Cl)c(Cl)cc1Cl`, the Potency entry is “inactive”.
